Paper PMC4336329 (PLoS ONE, 2015)
About 14,000 (4.5%) of roughly 310,000 compounds showed an effect of 50% or more. The effect is printed as a negative number. Many of the other results were omitted from the sample, so strong results are more common in it than they were.

target: human ether-à-go-go-related gene (hERG) potassium channel (human, UniProt Q12809); test: primary screen, population patch clamp on CHO cells stably expressing hERG; higher = less effect of the substance
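Further: peak tail current of the secondary pulse compared with the same well before compound.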

Chain of human ether-à-go-go-related gene (hERG) potassium channel (Q12809 whole entry, looked up): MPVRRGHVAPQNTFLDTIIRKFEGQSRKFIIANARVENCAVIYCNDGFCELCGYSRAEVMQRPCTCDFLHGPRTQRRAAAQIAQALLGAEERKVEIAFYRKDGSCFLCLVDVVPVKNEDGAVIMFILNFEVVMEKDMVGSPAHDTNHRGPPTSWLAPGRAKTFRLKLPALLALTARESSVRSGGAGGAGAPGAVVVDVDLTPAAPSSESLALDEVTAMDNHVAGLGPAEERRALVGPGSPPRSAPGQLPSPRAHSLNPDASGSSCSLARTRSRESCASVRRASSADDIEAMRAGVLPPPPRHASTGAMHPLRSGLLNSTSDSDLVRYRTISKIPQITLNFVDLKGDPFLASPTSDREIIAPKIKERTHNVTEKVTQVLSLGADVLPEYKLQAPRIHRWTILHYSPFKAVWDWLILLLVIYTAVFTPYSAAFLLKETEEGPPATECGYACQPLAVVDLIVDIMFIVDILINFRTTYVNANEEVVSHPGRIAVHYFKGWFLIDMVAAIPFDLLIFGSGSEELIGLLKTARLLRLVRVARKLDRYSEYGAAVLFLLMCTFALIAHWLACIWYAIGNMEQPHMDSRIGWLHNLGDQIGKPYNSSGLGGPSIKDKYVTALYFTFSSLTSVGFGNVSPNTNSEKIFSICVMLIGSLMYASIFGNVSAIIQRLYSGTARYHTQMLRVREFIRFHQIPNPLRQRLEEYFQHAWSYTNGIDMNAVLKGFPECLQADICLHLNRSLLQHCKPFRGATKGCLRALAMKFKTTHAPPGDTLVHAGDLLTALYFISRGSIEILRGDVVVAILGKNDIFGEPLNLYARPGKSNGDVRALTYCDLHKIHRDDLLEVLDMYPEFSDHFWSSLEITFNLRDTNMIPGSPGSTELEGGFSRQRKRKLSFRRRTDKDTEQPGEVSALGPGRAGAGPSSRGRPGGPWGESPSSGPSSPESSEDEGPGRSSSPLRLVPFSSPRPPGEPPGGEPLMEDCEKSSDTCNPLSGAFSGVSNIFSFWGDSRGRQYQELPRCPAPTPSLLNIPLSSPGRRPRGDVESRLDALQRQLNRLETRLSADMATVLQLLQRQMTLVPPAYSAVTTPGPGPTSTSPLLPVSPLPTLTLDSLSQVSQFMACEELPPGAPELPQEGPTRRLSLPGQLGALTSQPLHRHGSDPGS

| Structure (SMILES) | hERG current change (%, negative = inhibition) at 10uM [%] |
| --- | --- |
| CC(C)(CNc1ccc([N+](=O)[O-])cc1Cl)CNS(C)(=O)=O | -1.02 |
| O=C(/C=C/c1ccc(F)cc1)NCC1(c2ccccc2)CCOCC1 | -50.5 |
| COc1ccc(C2Nc3ccccc3C(=O)N2O)cc1CN1CCOCC1 (stereo not shown) | -2.72 |
| Cc1ccc(/C=N/Nc2ccc3ccccc3n2)o1 | -47.4 |
| COc1ccccc1C(CNC(=O)C(C)(C)Oc1ccc(Cl)cc1)N1CCCC1 (stereo not shown) | -45.1 |
| COc1ccc(OC)c(S(=O)(=O)N2CCCC(C(=O)N3CCOCC3)C2)c1 (stereo not shown) | 20.5 |
| CC(/C=C1\SC(=S)N(CCCC(=O)Nc2ccc(C(=O)O)c(O)c2)C1=O)=C\c1ccccc1 | 7.47 |
| Cc1nc2ccccc2c(N)c1C(=O)/C=C/c1ccccc1 | -79.7 |
| O=C(c1ccco1)N1CCN(c2ccc(N3CCCCC3)nn2)CC1 | -44.8 |
| CC(C(=O)Nc1ccc(Cl)cc1)N(C)Cc1cccs1 (stereo not shown) | -15 |
| CCCC(C(=O)Nc1cccc(S(=O)(=O)N2CCCC2)c1)c1ccccc1 (stereo not shown) | -48.2 |
| N=c1sccn1CC(=O)Nc1cc(S(=O)(=O)N2CCCCC2)ccc1Cl | -62.5 |
| Cc1cc(C)nc(NS(=O)(=O)c2cccs2)c1 | 3.36 |
| COc1ccc(NC(=O)c2cc(-c3ccc(C)cc3)on2)cc1OC | 19.4 |
| O=C(CN1CCCCCC1)Nc1ccccc1F.O=C(O)C(=O)O | 9.38 |
| COc1cccc(NC(C(=O)Nc2cccc(C(C)=O)c2)c2ccccc2)c1 (stereo not shown) | -7.56 |
| Cn1nc(C(=O)N2CCN(c3ccc(F)cc3)CC2)c2c1-c1ccccc1S(=O)(=O)C2 | -54.3 |
| CN(Cc1ccccc1)C(=O)C1CCCN(c2ncnc3c2nc2n3CCCCC2)C1 (stereo not shown) | -66 |
| CCOC(=O)C1(Cc2cccc(OC)c2)CCN(Cc2ccccc2)CC1 | -40.3 |
| COc1ccc(N2C(=NC(=O)C3CCCO3)SC3CS(=O)(=O)CC32)cc1 (stereo not shown) | 5.78 |
| CCOC(=O)N1CCN(C(=O)CSCC(=O)Nc2nc(-c3cccs3)cs2)CC1 | -31.4 |

| Structure (SMILES) | hERG current change (%, negative = inhibition) at 10uM [%] |
| --- | --- |
| COC(=O)c1nnn(-c2ccccc2)c1N | -7.91 |
| O=C(C1CCN(C2CCN(Cc3ccsc3)CC2)CC1)N1CCOCC1 | -3.8 |
| O=S(=O)(c1ccc(Br)cc1)N1CCN(c2ccc3nnc(-c4ccccc4)n3n2)CC1 | -32 |
| CC(C)c1ccc(N(CCc2ccccn2)C(=O)C(C)(C)C)cc1 | -5.99 |
| COc1ccccc1/C=N/Nc1nc(C)c(C(C)=O)s1 | 5 |
| CCCn1c(N)c(C(=O)CSc2nnnn2-c2ccc(O)cc2)c(=O)n(C)c1=O | 5.2 |
| O=C(c1cccc([N+](=O)[O-])c1)N1CCN(C/C=C/c2ccccc2)CC1 | -65.9 |
| CC1(CCc2ccc3c(c2)OCO3)NC(=O)c2ccccc2N1 (stereo not shown) | -7.78 |
| Cc1ccc2nc(Nc3ccccc3O)nc(-c3ccccc3)c2c1 | 14.3 |
| Cc1ccc(C(=O)c2coc3ccc(O)c(Cl)c23)cc1 | -26.5 |
| Cc1ccc(S(=O)(=O)Nc2c(NC3CCCCC3)c3ccccc3oc2=O)c(C)c1 | -19.6 |
| CCN(CC)S(=O)(=O)c1ccc(C(C)NC(=O)C2CCCN2C(=O)c2cccs2)cc1 (stereo not shown) | -15.5 |
| CCCCNCCOCCOc1ccc(Cl)cc1Br.O=C(O)C(=O)O | -57.9 |
| CC(=O)OC1c2c(ccc3ccc(=O)oc23)OC(C)(C)C1OC(=O)CC(C)C (stereo not shown) | -30.4 |
| CC1=Nc2ccccc2/C1=C/c1sc(=N)n(-c2nccs2)c1O | 10.5 |
| O=C(N/N=C/c1ccc(O)c([N+](=O)[O-])c1)C1CC1(c1ccccc1)c1ccccc1 (stereo not shown) | -50.7 |
| COc1ccccc1/C=C(/NC(=O)c1ccccc1)C(=O)NCCN1CCOCC1 | 15.5 |
| O=C(Nc1ccc(Cl)c(Cl)c1)N(Cc1cccnc1)Cc1ccco1 | -73.7 |
| COc1cccc(CN(C)C(=O)C2CC(=O)N(c3ccc4c(c3)OCCO4)C2)c1 (stereo not shown) | 12.1 |
| c1csc(Cn2nnnc2CN2CCN(c3nc4ccccc4s3)CC2)c1 | -46 |
| Cc1cc2oc(=O)cc(CN3CCCCC3)c2cc1O | -1.42 |

| Structure (SMILES) | hERG current change (%, negative = inhibition) at 10uM [%] |
| --- | --- |
| COc1ccc(OC)c(CCNC(=O)CCn2nc(C)c3c(C)n(-c4ccccc4)nc3c2=O)c1 | 18.5 |
| Cc1nn(Cc2ccccc2)c(C)c1C(=O)O | -19.1 |
| O=C(NC1CCN(C(=S)NCc2ccco2)CC1)c1ccc(F)cc1 | -51.6 |
| CC(=O)c1c(C)n(CCCOC(C)C)c2ccc(O)cc12 | -30.4 |
| CN1C(=O)C(=Cc2coc3ccccc3c2=O)C(=O)N(C)C1=O | 2.32 |
| Cc1ccc(NS(=O)(=O)c2ccc(-c3ccc(=O)[nH]n3)o2)cc1N(C)C | 1.5 |
| CC(=O)[C@@]1(O)CC[C@H]2[C@@H]3CCC4=CC(=O)CC[C@]4(C)[C@H]3CC[C@@]21C | 1.7 |
| CN(C)C1(CNC(=O)c2cccc(S(=O)(=O)NCc3ccccc3)c2)CCCCC1 | -49.5 |
| Cc1nn(-c2ccc(Cl)cc2Cl)c(=O)c2ccccc12 | -11.3 |
| CN1CCN(c2ccc([N+](=O)[O-])cc2C(=O)c2ccc(Br)cc2)CC1 | -69.5 |
| O=C1N=C(N2CCCC2)S/C1=C\c1ccccc1 | 15.2 |
| CS(=O)(=O)N1Cc2ccccc2CC1C(=O)OCC(=O)Nc1ccc2ccccc2c1 (stereo not shown) | 7.36 |
| CCOC(=O)c1cccc(NC(=O)c2cc3ccccc3o2)c1 | 1.39 |
| C=CCn1c(SCC(=O)Nc2c(C)cccc2C)nnc1-c1cnccn1 | -2.77 |
| COC(=O)Cn1ccc2cc(S(=O)(=O)N3CCCCC3)ccc21 | -8.73 |
| Cc1ccc(C(=O)NCCN2C3=NC[C@H](C(C)C)N3C[C@H]2Cc2ccc(O)cc2)cc1Br | -26.3 |
| N/C(=N\OC(=O)CCc1ccccc1)c1cccc(Br)c1 | 1.33 |
| Cc1ccc(OCC(=O)Nc2ccc(N3CCN(C(=O)c4ccco4)CC3)cc2)cc1 | -56.1 |
| NC(=S)N1CCCc2ccccc21 | -3.03 |
| COc1ccc(Cc2nnc(NC(=O)C(C)C)s2)cc1 | 11.2 |
| Cc1cccc(-c2nc3c(c(SCC(=O)N(C)C)n2)CCCC3)c1 | -21.5 |

| Structure (SMILES) | hERG current change (%, negative = inhibition) at 10uM [%] |
| --- | --- |
| O=C(NCCc1ccccc1)C1CCN(C(=O)c2ccc(F)cc2)CC1 | -2.25 |
| C=C(C)C(=O)N1CC2(CC(c3cccc(NC(=O)/C=C\C=C/C)c3)=NO2)C[C@H]1C(N)=O (stereo partly shown) | 0.942 |
| CC1CCCN(CCSc2ccc(Cl)cc2)C1.O=C(O)C(=O)O (stereo not shown) | -41.3 |
| COC(=O)Cn1c(C(=O)N2CCCC2)cc2c1C[C@H]1CN(C(=O)c3ccccc3)[C@@](Cc3ccc(F)cc3)(C(=O)OC)[C@@H]21 | -67.4 |
| COc1ccc(NC(=O)c2ccc3ccccc3c2)cc1 | 11 |
| CC(NC1CCCCC1)C(O)C12CC3CC(CC(C3)C1)C2.Cl (stereo not shown) | -16.4 |
| CN(C)S(=O)(=O)c1ccc(S(=O)(=O)N2CCN(CCC#N)CC2)cc1 | -1.43 |
| O=C(C1CCC(=O)N(C2CCCC2)C1)N1CCC(Oc2ccccc2Cl)CC1 (stereo not shown) | -62.1 |
| CC(C)C(CCN1C(=O)CCC1=O)C1CCOC(C)(C)C1 (stereo not shown) | 4.36 |
| Cc1ccc(OCCNC(=O)c2cccc(S(=O)(=O)N3CCN(C)CC3)c2)cc1 | -16.6 |
| O=C1Nc2cc(C(=O)NCCCN3CCOCC3)ccc2S/C1=C/c1cccc(Cl)c1 | 9.36 |
| CCN1CCN(C(CNS(=O)(=O)c2ccc(Cl)cc2)c2ccccc2)CC1 (stereo not shown) | -69.5 |
| CC(NC(=O)c1cc2ccccc2o1)c1cccs1 (stereo not shown) | -15.6 |
| Cc1ccccc1N1CCN(C(=O)CN2C(=O)c3ccccc3C2=O)CC1 | -11.8 |
| COc1ccc(Cl)cc1NC(=O)CN1CCC(n2nnc3cc(F)ccc32)CC1 | -7.93 |
| CC(C)(O)C#Cc1ccc(CN2CCN(Cc3ccccc3)C(CCO)C2)s1 (stereo not shown) | 4.64 |
| COC(=O)[C@@H](NC(=O)N(C1CCCCC1)C1CCCCC1)C(C)C | -7.86 |
| COc1ccc(N=C2SC(C(=O)N3CCN(c4ccc([N+](=O)[O-])cc4)CC3)CC(=O)N2C)cc1 (stereo not shown) | -68.2 |
| CC(C)Cc1nnc(NC(=O)C2CCN(C(=O)c3ccc(Cl)cc3)CC2)s1 | -29.2 |
